In PubChem BioAssay (NCATS):
Results filed as inconclusive are left out. Active and inactive are the calls of the source. The call rests on the fitted dose curve; in most records, active means well fitted curve in the direction sought with a large enough effect; inconclusive means small, poorly fitted or top-dose-only effect, or another doubt; inactive means no such curve, though single readings can be large; an effect the other way counts as inactive or inconclusive.

Columns and labels:
[1] = qHTS of pediatric cancer cell lines to identify multiple opportunities for drug repurposing: Primary screen for control Hh wild type fibroblast cells (AID 1347106); further: nearly all actives have a fitted effect of over 55% in size
Procedure, shortened: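 Cells (500-1,000/well) in growth media were settled 5 h at 37 degrees C, then given compounds for 48 h. Viability was read as CellTiter-Glo luminescence. Primary runs used MIPE at 11 points (0.78 nM-46 µM) and NPC at 8 points (0.59 nM-46 µM); follow-ups used 11 points.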

[2] = qHTS of pediatric cancer cell lines to identify multiple opportunities for drug repurposing: Primary screen for Rh41 cells (AID 1347108); further: nearly all actives have a fitted effect of over 70% in size
Procedure, shortened: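 Luminescence from CellTiter-Glo served as readout of metabolically active cells after 48 h compound exposure. Titrations: MIPE 11-point, from 0.78 nM; NPC 8-point, from 0.59 nM (final). Concentration-response curves came straight from the primary screen.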

[3] = qHTS of pediatric cancer cell lines to identify multiple opportunities for drug repurposing: Confirmatory screen for NB1643 cells (AID 1347109); further: nearly all actives have a fitted effect of over 45% in size
Procedure, shortened: (§1)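 Cells (500-1,000/well) rested 5 h, then received compounds for 48 h; metabolically active cells were measured by CellTiter-Glo luminescence. Final concentrations spanned up to 46 µM (MIPE, 11-point) or 0.59 nM-46 µM (NPC, 8-point) in primary screens, 11-point in follow-ups.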

[4] = qHTS of pediatric cancer cell lines to identify multiple opportunities for drug repurposing: Confirmatory screen for A673 cells (AID 1347110);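 further: cells exposed to compound for 48 h before the viability read; nearly all actives have a fitted effect of over 65% in size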
Procedure, shortened: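 Cells plated at 500-1,000/well were treated five hours later with multi-point dilutions up to 46 µM final. After two days, CellTiter-Glo was added and luminescence read.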

[5] = qHTS of pediatric cancer cell lines to identify multiple opportunities for drug repurposing: Confirmatory screen for SK-N-MC cells (AID 1347111);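 further: cells exposed to compound for 48 h before the readout; nearly all actives have a fitted effect of over 70% in size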
Procedure, shortened: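 Seed 500-1,000 cells/well; rest 5 h at 37 degrees C. Pin-transfer compounds, 11-point titration. Incubate 48 h. Add CellTiter-Glo, 15 min RT, read luminescence.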

[6] = qHTS of pediatric cancer cell lines to identify multiple opportunities for drug repurposing: Confirmatory screen for LAN-5 cells (AID 1347113); further: nearly all actives have a fitted effect of over 65% in size
Procedure, shortened: as §1

[7] = qHTS of pediatric cancer cell lines to identify multiple opportunities for drug repurposing: Confirmatory screen for DAOY cells (AID 1347114); further: nearly all actives have a fitted effect of over 65% in size
Procedure, shortened: (§2)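 Viability measured as metabolically active cells via CellTiter-Glo luminescence following 48 hours of compound exposure, 11-point dilutions in confirmatory testing. 500-1,000 cells/well plated 5 hours before dosing; controls were DMSO and 2.3 µM bortezomib.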

[8] = qHTS of pediatric cancer cell lines to identify multiple opportunities for drug repurposing: Confirmatory screen for NB-EBc1 cells (AID 1347115);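 further: cells exposed to compound for 48 h before the viability read; nearly all actives have a fitted effect of over 45% in size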
Procedure, shortened: as §1

[9] = qHTS of pediatric cancer cell lines to identify multiple opportunities for drug repurposing: Confirmatory screen for BT-37 cells (AID 1347117); further: nearly all actives have a fitted effect of over 55% in size
Procedure, shortened: as §1

[10] = qHTS of pediatric cancer cell lines to identify multiple opportunities for drug repurposing: Confirmatory screen for TC32 cells (AID 1347118);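 further: cells exposed to compound for 48 h before the read; nearly all actives have a fitted effect of over 65% in size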
Procedure, shortened: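 Luminescent ATP read-out (CellTiter-Glo) of metabolically active TC32 cells after 48 h exposure. Concentration-response curves came from 11-point (MIPE, 0.78 nM–46 µM) or 8-point (NPC, 0.59 nM–46 µM) primary titrations; follow-up used 11 points.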

[11] = qHTS of pediatric cancer cell lines to identify multiple opportunities for drug repurposing: Confirmatory screen for U-2 OS cells (AID 1347122); further: nearly all actives have a fitted effect of over 65% in size
Procedure, shortened: as §1

[12] = qHTS of pediatric cancer cell lines to identify multiple opportunities for drug repurposing: Confirmatory screen for Rh41 cells (AID 1347123); further: nearly all actives have a fitted effect of over 60% in size
Procedure, shortened: as §1

[13] = qHTS of pediatric cancer cell lines to identify multiple opportunities for drug repurposing: Confirmatory screen for RD cells (AID 1347124)
Procedure, shortened: as §1

[14] = qHTS of pediatric cancer cell lines to identify multiple opportunities for drug repurposing: Confirmatory screen for SJ-GBM2 cells (AID 1347116); further: nearly all actives have a fitted effect of over 60% in size
Procedure, shortened: as §2

[15] = qHTS of pediatric cancer cell lines to identify multiple opportunities for drug repurposing: Confirmatory screen for MG 63 (6-TG R) cells (AID 1347119); further: nearly all actives have a fitted effect of over 55% in size
Procedure, shortened: as §1

[16] = qHTS of pediatric cancer cell lines to identify multiple opportunities for drug repurposing: Confirmatory screen for Rh18 cells (AID 1347125); further: nearly all actives have a fitted effect of over 55% in size
Procedure, shortened: as §1

[17] = qHTS of pediatric cancer cell lines to identify multiple opportunities for drug repurposing: Confirmatory screen for Rh30 cells (AID 1347126); further: nearly all actives have a fitted effect of over 55% in size
Procedure, shortened: as §1

[18] = qHTS of pediatric cancer cell lines to identify multiple opportunities for drug repurposing: Confirmatory screen for control Hh wild type fibroblast cells (AID 1347121); further: nearly all actives have a fitted effect of over 70% in size
Procedure, shortened: as §1

[19] = qHTS of pediatric cancer cell lines to identify multiple opportunities for drug repurposing: Confirmatory screen for BT-12 cells (AID 1347112); further: nearly all actives have a fitted effect of over 55% in size
Procedure, shortened: as §1

[20] = qHTS of pediatric cancer cell lines to identify multiple opportunities for drug repurposing: Primary screen for Rh30 cells (AID 1347107); further: nearly all actives have a fitted effect of over 75% in size
Procedure, shortened: as §1

Measured: Potency
Potency means the concentration at half of the fitted maximal effect.

CC(C)c1nn(-c2c(Cl)cccc2Cl)c2nc(Cc3ccc(OCCO)cc3)[nH]c(=O)c12
inactive: [1] | [3] | [8]
active: [2] 0.372 µM | [4] 0.131 µM | [5] 0.117 µM | [6] 0.0414 µM | [7] 0.208 µM | [9] 0.0827 µM | [10] 0.131 µM | [11] 0.0827 µM | [12] 0.131 µM | [13] 0.208 µM

CC(=O)OCC(=O)[C@@]1(O)[C@H](C)C[C@H]2[C@@H]3C=C(C)C4=Cc5c(cnn5-c5ccccc5)C[C@]4(C)[C@@H]3[C@@H](O)C[C@@]21C
active: [2] 18.7 µM | [3] 10.4 µM | [4] 13.1 µM | [5] 2.93 µM | [7] 18.5 µM | [8] 23.3 µM | [14] 13.1 µM | [9] 13.1 µM | [10] 4.14 µM | [15] 18.5 µM | [11] 9.27 µM | [12] 13.1 µM | [16] 16.5 µM | [17] 16.5 µM
inactive: [1]

O=C(CCCCCCNC(=O)c1cnc(N(c2ccccc2)c2ccccc2)nc1)NO
inactive: [1]
active: [2] 9.35 µM

Cc1cc(CN2CCN(c3c(Br)cnc4nc(-c5ccc(N6CCN(C)CC6)cc5)[nH]c34)CC2)no1
active: [2] 5.9 µM
inactive: [1]

Cc1cnc(Nc2ccc(F)cc2Cl)nc1-c1c[nH]c(C(=O)N[C@H](CO)c2cccc(Cl)c2)c1
active: [2] 18.7 µM | [4] 0.827 µM | [7] 23.3 µM | [11] 6.57 µM | [12] 18.5 µM
inactive: [1] | [5] | [6] | [9] | [10] | [15] | [18]

CC[C@H]1CN2CCc3cc(OC)c(OC)cc3[C@H]2C[C@@H]1C[C@@H]1NCCc2cc(OC)c(OC)cc21
inactive: [1] | [18]
active: [2] 4.69 µM | [3] 1.85 µM | [4] 0.657 µM | [5] 0.293 µM | [19] 0.261 µM | [6] 0.165 µM | [7] 3.69 µM | [8] 0.657 µM | [14] 0.522 µM | [9] 0.293 µM | [10] 0.233 µM | [15] 0.827 µM | [11] 0.928 µM | [12] 1.47 µM | [13] 0.369 µM | [17] 5.85 µM

CN1CCN(c2cc(C(=O)Nc3ccc4c(c3)-c3c(c(C(N)=O)nn3-c3ccc(F)cc3)CC4)c(Cl)cn2)CC1
active: [1] 20.9 µM | [2] 20.9 µM | [3] 23.3 µM | [4] 14.7 µM | [5] 20.8 µM | [6] 16.5 µM | [7] 23.3 µM | [9] 20.8 µM | [10] 20.8 µM | [12] 14.7 µM | [17] 0.465 µM

Cc1ccc(S(=O)(=O)Nc2cc(Cl)ccc2C(=O)Nc2nc(-c3ccccc3)cs2)cc1
inactive: [1]
active: [2] 18.7 µM

CC1=C(CO)C(=O)O[C@@H]([C@@H](C)[C@H]2CC[C@H]3[C@@H]4C[C@H]5O[C@]56[C@@H](O)C=CC(=O)[C@]6(C)[C@@H]4CC[C@]23C)C1
inactive: [1] | [5] | [7] | [14] | [9] | [10] | [15] | [18] | [11] | [12]
active: [2] 1.18 µM | [4] 18.5 µM

CCN(CC)CCCCNc1ncc2cc(-c3cc(OC)cc(OC)c3)c(NC(=O)NC(C)(C)C)nc2n1
active: [1] 29.6 µM | [2] 11.8 µM

Nc1ccc(S(=O)(=O)Nc2ncccn2)cc1
inactive: [1] | [2]

O=C(O)c1ccc2cc(-c3ccc(O)c(C45CC6CC(CC(C6)C4)C5)c3)ccc2c1
inactive: [1] | [19] | [18]
active: [2] 5.9 µM | [3] 2.93 µM | [4] 2.93 µM | [5] 1.17 µM | [6] 1.47 µM | [7] 3.69 µM | [9] 1.47 µM | [10] 0.585 µM | [15] 0.585 µM | [12] 3.29 µM | [17] 0.104 µM

COc1cc(C)c(Sc2cnc(NC(=O)c3ccc(CNC(C)C(C)C)cc3)s2)cc1C(=O)N1CCN(C(C)=O)CC1 (stereo not given)
active: [2] 2.64 µM
inactive: [1]

Cc1nc(Nc2n[nH]c3c2CN(C(=O)N[C@H](CN(C)C)c2ccccc2)C3(C)C)c2sccc2n1
active: [1] 14.8 µM | [2] 6.62 µM | [4] 13.1 µM | [19] 13.1 µM
inactive: [7] | [8] | [14] | [18] | [11] | [12] | [17]

CC=C1NC(=O)[C@H]2CSSCCC=C[C@H](CC(=O)N[C@H](C(C)C)C(=O)N2)OC(=O)[C@H](C(C)C)NC1=O
active: [1] 0.0526 µM | [2] 0.0148 µM | [5] 11.7 µM | [10] 14.7 µM
not listed: [9] | [13] | [15] | [16] | [19] | [20]
inactive: all other assays above

COc1cc(Nc2ncc(F)c(Nc3ccc4c(n3)N(COP(=O)(O)O)C(=O)C(C)(C)O4)n2)cc(OC)c1OC
inactive: [1]
active: [2] 3.72 µM | [3] 5.85 µM | [4] 7.37 µM | [5] 11.7 µM | [6] 10.4 µM | [7] 3.69 µM | [9] 10.4 µM | [10] 5.85 µM | [15] 2.33 µM | [11] 4.14 µM | [12] 3.29 µM | [13] 16.5 µM | [17] 2.33 µM

C=CC(=O)Nc1cccc(Oc2nc(Nc3ccc(N4CCN(C)CC4)cc3OC)ncc2Cl)c1
active: [2] 0.118 µM | [3] 23.3 µM | [4] 20.8 µM | [5] 13.1 µM | [14] 11.7 µM | [9] 20.8 µM | [10] 14.7 µM | [15] 23.3 µM | [12] 16.5 µM | [17] 13.1 µM
inactive: [1] | [18]

CC(C)c1cnn2c(NCc3ccccc3)cc(N[C@@H](CO)[C@H](O)CO)nc12
inactive: [1] | [18]
active: [2] 0.743 µM | [4] 0.369 µM | [5] 0.585 µM | [19] 0.522 µM | [7] 0.827 µM | [9] 0.369 µM | [10] 0.522 µM | [15] 0.827 µM | [11] 0.465 µM | [12] 0.737 µM | [13] 0.737 µM

CS(=O)(=O)c1ccc(-c2cnc(N)c(C(=O)Nc3ccccc3)n2)cc1
inactive: [1] | [2]

CN(c1ncccc1CNc1nc(Nc2ccc3c(c2)CC(=O)N3)ncc1C(F)(F)F)S(C)(=O)=O
inactive: [18] | [16]
active: [1] 20.9 µM | [2] 9.35 µM | [4] 3.69 µM | [19] 13.1 µM | [7] 6.57 µM | [9] 7.37 µM | [11] 7.37 µM | [12] 3.69 µM

Nc1cccc(-c2cc3c(Oc4cccc(O)c4)ncnc3[nH]2)c1
active: [2] 5.9 µM
inactive: [1]

Cc1cc(Nc2ncnc3ccc(-c4ccc(CNCCS(C)(=O)=O)o4)cc23)ccc1Oc1ccn2ncnc2c1
active: [2] 11.8 µM | [5] 20.8 µM | [14] 0.0657 µM | [9] 16.5 µM | [10] 18.5 µM | [12] 2.33 µM
inactive: [1] | [15] | [18]

O=C(O)Cn1nnc(-c2cc(N3CCC(Oc4cc(F)ccc4Br)CC3)no2)n1
inactive: [1] | [2]

Cc1c(Cn2c(C)nc3c(C(=O)O)cc(N4CCOCC4)cc32)cccc1C(F)(F)F
active: [11] 23.3 µM
inactive: [1] | [3] | [4] | [14] | [15] | [18] | [12] | [13] | [17]

CC(C)CC(=O)Nc1n[nH]c2c1CN(C(=O)C1CCN(C)CC1)C2(C)C
inactive: [20] | [3] | [18] | [17]
active: [2] 3.72 µM | [4] 1.04 µM | [19] 2.93 µM | [11] 16.5 µM | [12] 1.31 µM | [13] 6.57 µM

C#Cc1cccc(Nc2ncnc3cc(OC)c(OCCCCCCC(=O)NO)cc23)c1
active: [20] 11.8 µM | [2] 0.372 µM | [3] 0.955 µM | [4] 2.4 µM | [5] 0.603 µM | [19] 5.37 µM | [6] 0.676 µM | [7] 2.14 µM | [8] 1.7 µM | [14] 1.91 µM | [9] 0.759 µM | [10] 0.676 µM | [15] 0.851 µM | [18] 10.7 µM | [11] 1.35 µM | [12] 1.07 µM | [13] 1.2 µM | [16] 1.91 µM | [17] 2.14 µM
